The full list was thinned out, with hits kept by preference.
IDE exosite inh – displaces the probe from the exo-site of human IDE. P14735. AID 1259349. z-score at 20 µM. purified IDE, FL-6b probe fluorescence polarization; active compounds read low. actives 6.3% (n = 17,000);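 active = z-score of -3 or lower, meaning strong loss of probe binding signal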;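 note: His-tagged human IDE residues 42-1019 made in E. coli with 30 nM FL-6b probe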
Target sequence (P14735 42-1019 limits assumed): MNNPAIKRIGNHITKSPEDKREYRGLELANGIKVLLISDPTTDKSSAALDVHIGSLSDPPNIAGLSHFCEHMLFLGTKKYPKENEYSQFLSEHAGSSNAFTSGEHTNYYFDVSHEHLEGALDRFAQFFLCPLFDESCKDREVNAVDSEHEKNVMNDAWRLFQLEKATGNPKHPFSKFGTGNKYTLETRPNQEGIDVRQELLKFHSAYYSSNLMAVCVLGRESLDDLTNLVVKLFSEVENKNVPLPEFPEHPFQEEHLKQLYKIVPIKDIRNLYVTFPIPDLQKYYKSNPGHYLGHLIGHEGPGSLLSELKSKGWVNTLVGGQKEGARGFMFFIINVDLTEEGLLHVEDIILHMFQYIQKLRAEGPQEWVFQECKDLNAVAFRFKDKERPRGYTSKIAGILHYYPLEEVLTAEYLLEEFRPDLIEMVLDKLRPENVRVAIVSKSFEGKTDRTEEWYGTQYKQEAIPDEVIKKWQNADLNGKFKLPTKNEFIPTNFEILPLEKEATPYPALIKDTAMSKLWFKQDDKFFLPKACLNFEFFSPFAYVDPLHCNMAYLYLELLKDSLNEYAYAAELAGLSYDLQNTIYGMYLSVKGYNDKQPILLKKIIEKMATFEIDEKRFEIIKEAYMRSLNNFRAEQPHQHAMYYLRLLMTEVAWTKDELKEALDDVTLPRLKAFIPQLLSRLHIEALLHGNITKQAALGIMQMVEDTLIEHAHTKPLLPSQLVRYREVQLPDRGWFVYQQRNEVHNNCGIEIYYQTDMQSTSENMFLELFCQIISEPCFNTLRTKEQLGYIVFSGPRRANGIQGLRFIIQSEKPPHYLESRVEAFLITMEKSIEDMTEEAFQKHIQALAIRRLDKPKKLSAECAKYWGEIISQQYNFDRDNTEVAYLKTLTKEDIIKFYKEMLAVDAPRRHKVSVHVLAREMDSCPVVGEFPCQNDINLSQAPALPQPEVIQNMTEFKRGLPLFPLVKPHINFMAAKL
Starred values were filed as active, the others as inactive.

SMILES | IDE exosite inh
N#C[C@@H]1[C@@H](c2ccc(-c3ccccc3F)cc2)[C@H](CO)N1C(=O)C1CC1 | -3.1*
N#C[C@@H]1N[C@H](CO)[C@H]1c1ccc(C2=CCCC2)cc1 | 1.6
COc1ccc2c3c([nH]c2c1)[C@@H](CO)N(Cc1cccc(F)c1)CC31CCN(C(C)=O)CC1 | -4.2*
CC(C)(C)[S@](=O)N1Cc2cc(C(=O)NCC(F)(F)F)nc(-c3cccc(-c4cccc(F)c4)c3)c2[C@@H]1CCO | -0.59
COCC(=O)N1C[C@@H](C)[C@H](OC)CN(C)C(=O)c2ccc(NC(=O)Nc3cccc(F)c3)cc2OC[C@@H]1C | -0.36
CS(=O)(=O)N1[C@H](CO)[C@@H](c2ccc(-c3ccccc3F)cc2)[C@@H]1C#N | -3.1*
COc1cccc(-c2ccc(C3[C@@H]4CN(S(=O)(=O)c5ccccc5C)C[C@H]3N4)cc2)c1 (stereo partly specified) | -1.6
OC[C@H]1[C@@H](c2ccc(-c3ccccc3)cc2)[C@@H]2CN(Cc3ccccn3)CCCCN12 | 1.3
COCC(=O)N1CCCCN2[C@H](CO)[C@H](c3ccc(-c4cccc(C)c4)cc3)[C@@H]2C1 | 1.6
CO[C@H]1CN(C)C(=O)c2cc(NC(=O)NC(C)C)ccc2OC[C@@H](C)N(C(=O)CN(C)C)C[C@@H]1C | 0.47
OC[C@@H]1[C@H](c2ccc(-c3cccnc3)cc2)[C@@H]2CN(CC3CC3)CCCCN12 | 1.1
OC[C@H]1[C@@H](c2ccc(/C=C/c3ccccc3)cc2)[C@@H]2CN(Cc3cccnc3)CCCCN12 | -4.4*
CCC(=O)N1CCCCN2[C@H](CO)[C@H](c3ccc(C#Cc4ccccc4F)cc3)[C@H]2C1 | -1.1
COc1cccc(S(=O)(=O)N2CC[C@@H]3[C@@H](CO)Nc4ccc(C#Cc5cccnc5)cc4[C@@H]32)c1 | 1.7
Cc1cccc(-c2ccc([C@H]3[C@H]4CN(S(=O)(=O)c5cn(C)cn5)CCCCN4[C@H]3CO)cc2)c1 | 1.4
CC(=O)NC[C@@H]1[C@@H](c2ccc(-c3cccnc3)cc2)[C@H](CO)N1C(=O)C1CC1 | -2.6
COc1cccc(NC(=O)N2CC(=O)N3[C@H](CO)[C@H](c4ccc(C5=CCCCC5)cc4)[C@@H]3C2)c1 | -0.18
CC=Cc1ccc2n(c1=O)C[C@H]1[C@H](CO)[C@@H](C(=O)N[C@H](C)c3ccccc3)N(C(=O)c3ccccn3)[C@@H]21 (mixture of isomers) | 0.53
O=C(c1ccccn1)N1CC(=O)N2[C@H](CO)[C@H](c3ccc(C#Cc4ccccc4)cc3)[C@H]2C1 | -14*
COc1cccc(S(=O)(=O)Nc2ccc3c(c2)C(=O)N(C)[C@H]2CC[C@@H](CC(=O)NCC4CCCCC4)O[C@@H]2CO3)c1 | -3.2*
COCC(=O)N1CC(=O)N2[C@H](C1)[C@H](c1ccc(C#CC3CC3)cc1)[C@@H]2CO | 1
CS(=O)(=O)N1[C@H](C#N)[C@H](c2ccc(-c3ccccc3F)cc2)[C@H]1CO | -1.7
CC(C)NC[C@@H]1[C@H](c2ccc(C3=CCCCC3)cc2)[C@H](CO)N1C(=O)NC(C)C | 2.7
CCS(=O)(=O)N1CCCCN2[C@H](CO)[C@H](c3ccc(C#Cc4ccccc4OC)cc3)[C@H]2C1 | -9.2*
C/C=C/c1ccc([C@H]2[C@@H](C#N)N(c3ncc(CC)s3)[C@@H]2CO)cc1 | 4.6
SMILES | IDE exosite inh
CN(C)C(=O)[C@@H]1[C@@H](CO)[C@@H]2Cn3c(ccc(C4=CCCC4)c3=O)[C@H]1N2S(=O)(=O)c1cn(C)cn1 | -0.19
CC(C)C#Cc1ccc([C@H]2[C@@H](CO)N3CCCCN(C(=O)NC(C)C)C[C@H]23)cc1 | -1.8
Cc1ccccc1-c1ccc(C2[C@@H]3CN(C(=O)Nc4cccc(F)c4)C[C@H]2N3)cc1 (stereo partly specified) | -6.4*
COc1ccc2c3c([nH]c2c1)[C@H](CO)N(C(=O)c1ccc(F)cc1)CC31CCN(S(=O)(=O)c2cccs2)CC1 | -1
CC(C)NC(=O)N1CCCCN2[C@@H](CO)[C@H](c3ccc(C#CC4CC4)cc3)[C@@H]2C1 | 2.6
CN(C)CC(=O)N1C[C@@H]2N[C@H](C1)C2c1ccc(-c2ccncc2)cc1 (stereo partly specified) | -1.2
CO[C@@H]1CN(C)C(=O)c2cc(NC(=O)C3CCCCC3)ccc2OC[C@H](C)N(Cc2cccnc2)C[C@@H]1C | 0.11
O=C1CN(S(=O)(=O)c2ccccc2)C[C@@H]2[C@H](c3ccc(C#Cc4ccccc4)cc3)[C@H](CO)N12 | -5.2*
Cc1ccccc1-c1ccc([C@H]2[C@H]3CN(C(=O)c4ccncc4)CC(=O)N3[C@H]2CO)cc1 | 0.38
O=C(C[C@@H]1CC[C@H]2[C@@H](COC[C@@H](O)CN2Cc2cc(F)ccc2F)O1)NCc1ccc(Oc2ccccc2)cc1 | 0.18
O=C(c1ccccc1)N1CC(=O)N2[C@H](C1)[C@H](c1ccc(C#Cc3ccccc3)cc1)[C@@H]2CO | -4.3*
CN(C[C@@H]1N[C@H](CO)[C@H]1c1ccccc1)C(=O)c1ccccn1 | 0.75
O=C(C[C@H]1CC[C@H]2[C@@H](COC[C@@H](O)CN2S(=O)(=O)c2ccc(F)cc2)O1)NCCN1CCCCC1 | 0.038
CN(C)C(=O)c1cccc(-c2ccc([C@@H]3[C@@H](CO)N4C(=O)CN(C(=O)C5CC5)C[C@H]34)cc2)c1 | 2.2
COc1cccc(NC(=O)N[C@@H]2C=C[C@@H](CC(=O)NCc3ccncn3)O[C@H]2CO)c1 | 1.7
C/C=C/c1ccc([C@H]2[C@H](CO)N3C(=O)CN(C(=O)NC4CCCCC4)C[C@@H]23)cc1 | -0.68
COCC(=O)N1CC(=O)N2[C@@H](CO)[C@H](c3ccc(C#CCc4ccccc4)cc3)[C@@H]2C1 | -0.16
OC[C@@H]1[C@H](c2ccc(-c3ccccc3F)cc2)[C@@H]2CN(Cc3cccnc3)CCCCN12 | -1.2
O=C1CCC(=O)N[C@@H](c2ccc(F)cc2)C/C=C\C[C@H](c2ccc(F)cc2)N1 | -0.84
CN(C)C(=O)c1ccc(-c2ccc(C3[C@H]4CNC[C@@H]3N4C(=O)NC3CCCC3)cc2)cc1 (stereo partly specified) | 0.072
COc1ccccc1-c1ccccc1[C@@H]1[C@@H](C#N)N(C(=O)C2CCC2)[C@H]1CO | 3.9
O=C(Nc1ccc(C(F)(F)F)cc1)N[C@H]1C=C[C@H](CC(=O)N2CCCCC2)O[C@H]1CO | -1.7
O=C(NCCN1CCCC1)[C@@H]1[C@@H](CO)[C@@H]2Cn3c(cccc3=O)[C@@H]2N1Cc1ccccn1 | 0.76
CNC[C@H]1Oc2ncc(-c3cncnc3)cc2C(=O)N([C@H](C)CO)C[C@@H]1C | -1.9
Cc1ccccc1-c1ccc([C@@H]2[C@@H](CO)N3CCCCN(C(=O)c4cccnc4)C[C@@H]23)cc1 | -8*
SMILES | IDE exosite inh
C/C=C/c1ccc(C2[C@@H]3CN(S(=O)(=O)c4cccc(OC)c4)C[C@H]2N3)cc1 (stereo partly specified) | 0.72
CC(=O)N(CC1CCC1)C[C@H]1N[C@H](CO)[C@@H]1c1ccc(C2=CCCC2)cc1 | 0.21
O=C(Cc1ccccn1)N1CC(=O)N2[C@H](C1)[C@@H](c1ccc(-c3ccc(F)cc3)cc1)[C@@H]2CO | 1.9
CCc1nc(N2[C@@H](C#N)[C@@H](c3ccccc3-c3ccccc3C)[C@@H]2CO)sc1C | 0.035
Cc1ccccc1-c1ccc([C@@H]2[C@@H](CO)N3C(=O)CN(C(=O)Cc4ccccn4)C[C@H]23)cc1 | -5.8*
COc1ccc(-c2ccc([C@@H]3[C@H](CO)N4C(=O)CN(C(=O)NC(C)C)C[C@@H]34)cc2)cc1 | -0.3

Compound activity: PubChem, Broad Institute
